# Laboratory results: paper PMC4336329 (PLoS ONE, 2015)
# The whole screen tested about 310,000 compounds, of which about 14,000 (4.5%) showed an effect of 50% or more. The effect is printed as a negative number. This is one part of a sample in which strong results are shown more often than they occur.
# Target: human ether-à-go-go-related gene (hERG) potassium channel (human, UniProt Q12809)
# Test: primary screen, population patch clamp on CHO cells stably expressing hERG; higher = less effect of the substance
# 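Further: peak tail current of the secondary pulse compared with the same well before compound.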
# Chain of human ether-à-go-go-related gene (hERG) potassium channel (Q12809 whole entry, looked up): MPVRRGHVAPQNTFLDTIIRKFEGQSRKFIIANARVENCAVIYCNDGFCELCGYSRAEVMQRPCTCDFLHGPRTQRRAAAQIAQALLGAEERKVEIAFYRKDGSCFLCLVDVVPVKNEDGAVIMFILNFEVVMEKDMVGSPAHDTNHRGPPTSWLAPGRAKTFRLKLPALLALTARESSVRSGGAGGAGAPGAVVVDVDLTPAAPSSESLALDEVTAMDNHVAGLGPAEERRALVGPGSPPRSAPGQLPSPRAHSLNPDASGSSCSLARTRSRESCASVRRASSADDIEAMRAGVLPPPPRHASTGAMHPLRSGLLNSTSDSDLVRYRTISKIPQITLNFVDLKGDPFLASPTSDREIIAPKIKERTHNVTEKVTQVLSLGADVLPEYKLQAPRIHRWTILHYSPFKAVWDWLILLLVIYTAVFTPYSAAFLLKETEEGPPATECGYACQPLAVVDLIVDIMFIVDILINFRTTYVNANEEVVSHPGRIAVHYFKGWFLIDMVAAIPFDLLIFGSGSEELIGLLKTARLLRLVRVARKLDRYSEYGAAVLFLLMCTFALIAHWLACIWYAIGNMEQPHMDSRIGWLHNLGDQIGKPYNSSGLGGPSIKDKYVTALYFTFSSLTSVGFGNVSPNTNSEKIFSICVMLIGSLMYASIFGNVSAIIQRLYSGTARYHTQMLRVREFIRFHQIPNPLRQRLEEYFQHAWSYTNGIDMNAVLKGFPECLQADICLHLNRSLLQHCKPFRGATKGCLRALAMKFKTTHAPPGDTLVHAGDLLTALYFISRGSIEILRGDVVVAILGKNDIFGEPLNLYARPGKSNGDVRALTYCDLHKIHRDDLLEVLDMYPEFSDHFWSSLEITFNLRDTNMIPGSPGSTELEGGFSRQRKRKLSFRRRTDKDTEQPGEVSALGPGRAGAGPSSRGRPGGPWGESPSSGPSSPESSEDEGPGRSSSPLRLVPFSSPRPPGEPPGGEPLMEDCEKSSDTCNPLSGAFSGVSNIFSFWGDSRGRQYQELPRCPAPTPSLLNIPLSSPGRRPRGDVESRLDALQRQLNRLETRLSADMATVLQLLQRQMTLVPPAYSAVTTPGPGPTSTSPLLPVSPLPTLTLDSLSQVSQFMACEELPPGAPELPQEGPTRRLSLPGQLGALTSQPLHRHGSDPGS
row,Compound,"hERG current change (%, negative = inhibition) at 10uM"
1,CSCCC(NC(=O)COc1ccccc1)C(=O)N1CCOCC1 (stereo not shown),-9.88%
2,COC(=O)c1ccc(OCCn2cnc3ccccc3c2=O)cc1,-11.2%
3,COC(=O)C1=CO[C@@H](C)[C@@H]2CN(CCc3c[nH]c4ccccc34)CC[C@H]12,-57%
4,COc1ccc2c(c1)nc(SCC(C)O)n2C (stereo not shown),18%
5,CCOC(=O)c1c(CN(C)C)n(-c2ccccc2)c2cc(Br)c(OC)cc12,-58.6%
6,CC(=O)N1N=C(c2ccccc2)CC1c1cccc([N+](=O)[O-])c1 (stereo not shown),-27.3%
7,Cn1c(=O)[nH]c2nnc(-c3ccc(Cl)c(Cl)c3)nc2c1=O,8.52%
8,CCCNS(=O)(=O)c1ccc(OCC(=O)N2CCN(Cc3ccc4c(c3)OCO4)CC2)c(C)c1,-61.6%
9,COc1ccc(C2=NOC(Cn3nc(C(=O)O)cc3-c3ccccc3)C2)cc1 (stereo not shown),-10.3%
10,COc1ccc(CN2CCN(CCC(C)C)C(CCO)C2)cc1Cn1cncn1 (stereo not shown),1.78%
11,COc1ccc(Br)cc1CN1CCCC(C(=O)N2CCCCC2)C1.O=C(O)C(=O)O (stereo not shown),-55.8%
12,COc1cccc(OCc2nnc(SC)n2C)c1,-7.06%
13,Cc1ccc(N2CCN(C(=O)c3nn(C)c4c3CS(=O)(=O)c3ccccc3-4)CC2)c(C)c1,-3%
14,CC(=O)Nc1ccc2nc(CN3CCN(Cc4ccc(F)cc4)C(CCO)C3)ccc2c1 (stereo not shown),-28.8%
15,Cc1ccc(O)c(C(=O)c2cnc3onc(-c4ccc(F)cc4)c3c2)c1,4.58%
16,C/C=C(/C)C(=O)O[C@@H]1c2cc3c(c(OC)c2-c2c(cc(OC)c(OC)c2OC)[C@@H](OC(C)=O)[C@@H](C)[C@H]1C)OCO3,4.78%
17,COC(=O)c1sccc1S(=O)(=O)N1CCCC(N(C)CCc2ccccn2)C1 (stereo not shown),-22.7%
18,COc1ccccc1N1CCN(C(=O)CSc2nc3ncnc(N)c3[nH]2)CC1,21.3%
19,O=S(=O)(c1cccs1)N1CCN(CC(O)COc2cccc(Br)c2)CC1 (stereo not shown),-61.1%
20,Clc1cccc(OCCN2CCOCC2)c1.O=C(O)C(=O)O,-2.27%
21,COC(=O)c1ccc(C[n+]2ccccc2)cc1.[Br-],17.3%
22,COc1cccc(Nc2nc(N)nc(CCl)n2)c1,0.476%
